Source: PubChem BioAssay (NCI)
About 79,000 compounds went through this panel and 15% of them were active in at least one assay; those are over-represented in the sample as a whole. Calls of active or inactive are those of the source. Rule as the data show it: active = growth inhibition above about 70%; inactive = the rest.

What was measured:
[1] = NCI Yeast Anticancer Drug Screen. Data for the rad52 strain (AID 147);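 also: 0% = growth of vehicle-treated control cultures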; conditions: S. cerevisiae rad52 mutant growth inhibition, hits give high values
Outline: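 The repair-mutant yeast strain was incubated with compounds, then growth was read and inhibition derived relative to vehicle.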

[2] = NCI Yeast Anticancer Drug Screen. Data for the wt1 strain (AID 149);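 also: 0% = growth of vehicle-treated wt1 cultures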; conditions: S. cerevisiae wt1 strain (SPY 50644) growth inhibition, hits give high values
Outline: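 Each compound is tested on wt1 yeast and the loss of growth versus vehicle gives the inhibition value.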

[3] = NCI Yeast Anticancer Drug Screen. Data for the rad50EPP+ strain (AID 151);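 also: 0% = growth of vehicle-treated control cultures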; conditions: S. cerevisiae rad50 mutant strain, hits give high values
Outline: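 Vehicle-normalised growth inhibition; rad50EPP+ yeast strain, altered in DNA damage repair, compound-treated.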

[4] = NCI Yeast Anticancer Drug Screen. Data for the mgt1 strain (AID 153); conditions: S. cerevisiae mgt1 mutant growth inhibition, hits give high values
Outline: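 Vehicle-normalized growth inhibition is determined in mgt1 yeast, a strain selected for a defined alteration in DNA repair or cell cycle control.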

[5] = NCI Yeast Anticancer Drug Screen. Data for the rad50 strain (AID 155);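 also: 0% = growth of vehicle-only cultures of the same strain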; conditions: S. cerevisiae rad50 strain growth inhibition, hits give high values
Outline: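 Vehicle-treated cultures provide the reference for the growth inhibition reported for compound-exposed, repair-deficient yeast.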

[6] = NCI Yeast Anticancer Drug Screen. Data for the mec2-1 strain (AID 157); conditions: S. cerevisiae mec2-1 strain, hits give high values
Outline: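 Mutant yeast (mec2-1) grown with compound; growth inhibition relative to vehicle control reported.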

[7] = NCI Yeast Anticancer Drug Screen. Data for the rad14 strain (AID 159);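 also: 0% = growth of vehicle-treated control cultures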; conditions: S. cerevisiae rad14 strain growth inhibition, hits give high values
Outline: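 Inhibition of growth is reported for a repair-deficient yeast mutant following compound treatment, calculated relative to cultures that received vehicle.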

[8] = NCI Yeast Anticancer Drug Screen. Data for the sgs1 mgt1 strain (AID 161);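 also: 0% = growth of cultures given vehicle only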; conditions: S. cerevisiae sgs1 mgt1 strain, hits give high values
Outline: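 Compounds are added to genetically altered yeast, and growth is compared with cultures given vehicle alone to give percent inhibition.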

[9] = NCI Yeast Anticancer Drug Screen. Data for the CLN2oe strain (AID 163);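 also: 0% = growth of vehicle-only control cultures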; conditions: S. cerevisiae CLN2oe strain, hits give high values
Outline: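 Compounds are applied to yeast harbouring a defined cell-cycle control change; reduced growth compared with vehicle-treated controls gives the value.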

[10] = NCI Yeast Anticancer Drug Screen. Data for the cln2 rad14 strain (AID 165);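 also: 0% = growth equal to vehicle treated cultures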; conditions: S. cerevisiae cln2 rad14 strain, hits give high values
Outline: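 Readout is yeast growth inhibition versus vehicle-treated controls, using a strain with cln2 and rad14 alterations exposed to compound.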

[11] = NCI Yeast Anticancer Drug Screen. Data for the bub3 strain (AID 167); conditions: S. cerevisiae bub3 mutant strain, hits give high values
Outline: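 Mutant yeast screening strain plus compound; vehicle-treated cultures serve as the 0% inhibition reference.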

[12] = NCI Yeast Anticancer Drug Screen. Data for the wt2 strain (AID 169); conditions: S. cerevisiae wt2 strain growth inhibition, hits give high values
Outline: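 Against vehicle-treated controls, the growth of yeast exposed to each compound was compared, and the inhibition was recorded.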

[13] = NCI Yeast Anticancer Drug Screen. Data for the mlh1 strain (AID 171);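 also: 0% = growth of vehicle-treated control cultures of the same strain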; conditions: S. cerevisiae mlh1 strain growth inhibition, hits give high values
Outline: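 Measured: yeast growth. Reference: vehicle-treated controls. Organism: strain with a defined alteration affecting DNA damage repair or cell cycle control, treated with compound.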

[14] = NCI Yeast Anticancer Drug Screen. Data for the sgs1 strain (AID 173);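 also: 0% = growth of vehicle-only control cultures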; conditions: S. cerevisiae sgs1 mutant, hits give high values
Outline: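 Each compound was added to cultures of the altered yeast strain. Growth was recorded, and inhibition was derived by comparison with vehicle controls.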

[15] = NCI Yeast Anticancer Drug Screen. Data for the mlh1 rad18 strain (AID 175); conditions: S. cerevisiae mlh1 rad18 strain growth inhibition, hits give high values
Outline: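 Genetically defined yeast (DNA repair-deficient) exposed to compounds; growth inhibition determined relative to vehicle.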

[16] = NCI Yeast Anticancer Drug Screen. Data for the rad18 strain (AID 177); conditions: S. cerevisiae rad18 mutant growth inhibition, hits give high values
Outline: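 Vehicle-treated cultures served as the baseline for scoring compound-induced growth inhibition in DNA-repair-mutant yeast.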

[17] = at 5.0 µM (retest, dose inferred, filed as 0.5)
[18] = at 50.0 µM (retest, dose inferred, filed as 5.0)

Measured: growth inhibition

CN(C)[C@@H]1C(=O)C(C(N)=O)=C(O)[C@@]2(O)C(=O)C3=C(O)c4c(O)cccc4C[C@H]3C[C@@H]12
active: [1]; at 33.0 µM 97% | [1]; at 100.0 µM 98% | [2]; at 33.0 µM 95% | [2]; at 100.0 µM 99% | [4]; at 33.0 µM 97% | [4]; at 100.0 µM 99% | [5]; at 33.0 µM 95% | [5]; [18] 99% | [5]; at 50.0 µM 85.1% | [5]; at 100.0 µM 99% | [6]; [17] 87% | [6]; at 33.0 µM 97% | [6]; [18] 99% | [6]; at 50.0 µM 91% | [6]; at 100.0 µM 99% | [7]; at 33.0 µM 98% | [7]; at 100.0 µM 99% | [8]; [18] 99% | [8]; at 50.0 µM 91% | [9]; at 33.0 µM 98% | [9]; at 100.0 µM 99% | [10]; [18] 99% | [10]; at 50.0 µM 84.7% | [11]; [17] 97% | [11]; at 33.0 µM 97% | [11]; [18] 99% | [11]; at 50.0 µM 89% | [11]; at 100.0 µM 99% | [12]; at 33.0 µM 99% | [12]; at 100.0 µM 99% | [13]; at 33.0 µM 97% | [13]; at 100.0 µM 99% | [14]; at 33.0 µM 98% | [14]; at 100.0 µM 99% | [15]; [18] 99% | [15]; at 50.0 µM 89.8% | [16]; at 33.0 µM 95% | [16]; at 100.0 µM 99%
inactive: [1]; at 1.2 µM -5% | [1]; at 3.7 µM -10% | [1]; at 11.0 µM 17% | [2]; at 1.2 µM -1% | [2]; at 3.7 µM 2% | [2]; at 11.0 µM 30% | [3]; at 1.2 µM -9% | [3]; at 3.7 µM -8% | [3]; at 11.0 µM 14% | [3]; at 33.0 µM 10% | [3]; at 100.0 µM 9% | [4]; at 1.2 µM 0% | [4]; at 3.7 µM -5% | [4]; at 11.0 µM 21% | [5]; at 1.2 µM -19% | [5]; at 3.7 µM -25% | [5]; [17] 7% | [5]; at 11.0 µM 9% | [6]; at 1.2 µM -5% | [6]; at 3.7 µM -4% | [6]; at 11.0 µM 1% | [7]; at 1.2 µM 0% | [7]; at 3.7 µM -5% | [7]; at 11.0 µM 44% | [8]; [17] 23% | [9]; at 1.2 µM -7% | [9]; at 3.7 µM -15% | [9]; at 11.0 µM 27% | [10]; [17] 61% | [11]; at 1.2 µM -8% | [11]; at 3.7 µM -7% | [11]; at 11.0 µM 5% | [12]; at 1.2 µM 9% | [12]; at 3.7 µM 14% | [12]; at 11.0 µM 52% | [13]; at 1.2 µM -13% | [13]; at 3.7 µM -11% | [13]; at 11.0 µM 36% | [14]; at 1.2 µM -7% | [14]; at 3.7 µM -9% | [14]; at 11.0 µM 26% | [15]; [17] 38% | [16]; at 1.2 µM -7% | [16]; at 3.7 µM -8% | [16]; at 11.0 µM -2%
